Experimental data as given in PubChem BioAssay (NCI).
About 83,000 compounds went through this panel and 20% of them were active in at least one assay; those are over-represented in the sample as a whole.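 Method: cells in 96-well plates; compound added at one concentration; 48 h incubation; percent growth measured; values under 10 scored active.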 Values without a mark were called inactive. The source made the active and inactive calls.

What was measured:
Test in all cases: NCI-60 one-dose screen, 48 h (100 = growth as untreated, 0 = no growth, -100 = all killed)
Conditions in all cases: 10 µM unless noted
[1] = system: NCI-H23 lung
[2] = system: NCI-H226 lung
[3] = system: NCI-H322M lung
[4] = system: HOP-62 NSCLC
[5] = system: NCI-H460 lung
[6] = system: HOP-92 NSCLC
[7] = system: NCI-H522 lung
[8] = system: A549/ATCC NSCLC
[9] = system: 786-0 renal
[10] = system: COLO 205 colon
[11] = system: DU-145 prostate
[12] = system: K-562 leukemia
[13] = system: MALME-3M melanoma
[14] = system: MDA-MB-231 breast
[15] = system: RXF 393 renal
[16] = system: SF-268 CNS
[17] = system: SF-295 CNS
[18] = system: SF-539 CNS
[19] = system: UACC-257 melanoma
[20] = system: M14 melanoma

Compound	growth [1] [%]	growth [2] [%]	growth [3] [%]	growth [4] [%]	growth [5]	growth [6] [%]	growth [7] [%]	growth [8] [%]	growth [9]	growth [10]	growth [11] [%]	growth [12]	growth [13] [%]	growth [14]	growth [15]	growth [16] [%]	growth [17]	growth [18] [%]	growth [19] [%]	growth [20]
O=[N+]([O-])c1ccc(Cl)c(-c2cc(CCCCO)on2)c1	101	93.5	96.3	106	109%	94.2	93.8	92.9	98.6%	131%	111	102%	102	103%	99.2%	99.3	111%	96.7	117	110%
c1ccc2cc(C[n+]3ccn(CCCCCCn4cc[n+](Cc5ccc6ccccc6c5)c4)c3)ccc2c1	30.5	69.6	76.2	55.8	24.6%	59.9	33.1	38.6	83.6%	27.9%	65.9	28.3%	11.2	84.1%	87.4%	55.6	48.3%	56.3	61.9	69.9%
COc1cc(C)c(Cc2cnc(N)nc2N)cc1OC	101	93.9	103	97.1	111%	88.9	95.9	103	103%	117%	120	110%	99.3	109%	123%	108	103%	98.6	111	105%
FC(F)(F)c1cc(Nc2ccc3c(OCCCN4CCOCC4)cccc3n2)ccc1Cl	60.8	68.5	51.5	51.2	17.3%	60.2	49.5	30.5	-42.1% (active)	-38.1% (active)	55.9	-31.6% (active)	54.3	10.1%	23.9%	54.6	0.167% (active)	36.2	96.6	40.4%
COc1ccc(/C=C/c2c(C(=O)/C=C/c3ccc(Cl)cc3)c(C)nc3ccccc23)cc1	35.8	12.4	68.6	22.7	0.257% (active)	70.2	23.6	84.1	14.3%	58.4%	13.8	9.27% (active)	28	34.1%	-18.6% (active)	58.7	42.2%	14.4	38.8	14.7%
CN1C(=O)N(C)C2Nn3c(s/c(=C\c4ccccc4)c3=O)=NC21 (stereo not given)	101	94.2	97	97.8	108%	100	87.1	94.8	101%	111%	106	92.8%	101	98.1%	106%	93.9	104%	100	94.1	97.8%
O=c1c2cc(F)ccc2sc2c(NCCN3CCOCC3)nc3ccccc3c12	85.1	91.3	77.8	80.9	31.8%	44.6	65.6	69.3	59.2%	53.2%	68.4	0.338% (active)	92	25.9%	72.9%	68.7	89.4%	74.7	98.2	46.5%
OC(COc1ccccc1)CN1CCN(c2ccc(Cl)cc2)CC1 (stereo not given)	95	95.3	115	123	105%	80.5	98.3	87.1	102%	99.3%	110	73.8%	128	94%	113%	99.4	111%	116	87.7	101%
CCOC(=O)C1=C(N)Oc2c(sc3c(CC)cccc23)C1c1ccc(F)cc1 (stereo not given)	47	49.5	67.2	32	17%	63.5	26.4	47.4	35.4%	51.1%	46.3	10.7%	42.1	73.1%	-4.56% (active)	48.9	11.8%	13.4	55.7	38.2%
O=C1c2ccccc2NC(n2sc3ccccc3c2=O)N1c1ccccc1 (stereo not given)	99	93.3	91.9	92.3	107%	95.2	76.8	101	92%	115%	107	95.5%	106	90.6%	110%	91.7	99.6%	94.7	120	102%
O=c1c2cccc(F)c2sc2c(NCCCNCCO)nc3ccccc3c12	49.9	58	44	45.3	-40.4% (active)	15.4	44.4	26.9	48.5%	-44.4% (active)	23.7	-20% (active)	74	5.79% (active)	50.8%	41.9	63.7%	41.1	85.6	-58.5% (active)
CCOC(=O)CCN(C(=O)Nc1ccccc1)C1CCCCC1	102	115	110	86.8	102%	111	99.2	132	91.5%	139%	100	132%	113	110%	177%	104	108%	98.9	119	108%
c1ccc(-c2nc3sc(-c4ccccc4)cn3n2)cc1	83.5	72.2	88.2	66.7	93.3%	74.4	80.8	89.6	105%	94.5%	84.4	88.5%	124	64.5%	97.7%	92.3	101%	98.7	86	86.7%
COc1ccc(C(=O)N=Nc2c(O)n(C)c3ccccc23)cc1	85.3	91.1	94.4	97.6	94%	86.1	91.5	105	106%	106%	108	89.3%	103	85.2%	100%	95.8	101%	89.8	106	101%
CN(C)CCCNc1nc2ccccc2c2c(=O)c3cc(F)ccc3sc12	70.6	91.5	71.2	65	-1.74% (active)	24	39.2	57	59.3%	-34.1% (active)	26.2	-27% (active)	81.6	-29.6% (active)	48.4%	52.5	78.2%	27.3	84.9	-64.1% (active)
